Whole data set: some 68,000 sequences, median “fluorescence intensity (a.u.)” near 9,100, cut for the highest 2% near 16,000. This excerpt belongs to a sample that is enriched for the highest values.

OsWRKY34, sequence (Q0JBA9 entry or part of it): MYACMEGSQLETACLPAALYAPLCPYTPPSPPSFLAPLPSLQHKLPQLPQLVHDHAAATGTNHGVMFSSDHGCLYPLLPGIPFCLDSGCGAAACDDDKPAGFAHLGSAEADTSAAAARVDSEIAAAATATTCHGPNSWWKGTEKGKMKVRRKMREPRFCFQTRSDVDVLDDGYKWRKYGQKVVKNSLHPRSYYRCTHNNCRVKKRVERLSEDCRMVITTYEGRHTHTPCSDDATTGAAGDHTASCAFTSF

For this test, the target named is OsWRKY34 (Oryza sativa, UniProt Q0JBA9 1-250). Kind of test: protein-binding microarray (RPBM); PBS, 2% BSA, 51.3 ng/ul salmon testes DNA, 50 uM zinc acetate, 200 nM TF, 25 C, 1 h; high values mean tight binding. As to conditions: protein: recombinant; tags: N-terminal polyhistidine and DsRed monomer fusion (pET32a); label: CyDye5-dUTP incorporated in the synthesized complementary strand; 3' TTTTT single-stranded linker to array surface; dsDNA, one strand shown. In short, it runs like this:
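An Axon 4000B scanner gave the binding signal as per-feature fluorescence intensity in arbitrary units. This followed washing of a custom Agilent array that had been incubated for 1 h at 25 °C with 200 nM protein in PBS, 2% BSA, salmon testes DNA and 50 µM zinc acetate. The proteins were transcription factors fused at the N-terminus to polyhistidine and DsRed, expressed in E. coli BL21-CodonPlus and purified on Ni–NTA.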
In the case of “TACAAGCCCGTTGCCATCTCTACTCCGGCCTCCTAGTCCTCGGAGTCACCTAGTGCAG”, the binding signal was 9760 fluorescence intensity (a.u.). Under “AACATTTATTTCCATATCTTCATATATGGTTCCATATGAACGGAGTCACCTAGTGCAG” stands 8400 fluorescence intensity (a.u.). Under “TTCTAAATAATATTTGACGCCGTTGACTTTTTTAAATATACGGAGTCACCTAGTGCAG” stands 14600 fluorescence intensity (a.u.). Under “AATCGTTTTCTTTCTTGTCTTCAAACTTATTTTCCCGTTTCGGAGTCACCTAGTGCAG” stands 9600 fluorescence intensity (a.u.); under “CTCAGTCGACCAATCGTTGATCGCCACGTCGGCTGTTCTTCGGAGTCACCTAGTGCAG”, 8350 fluorescence intensity (a.u.).

As to “GAGATGGATGTGTGGTGATGGCCTAGGATGTGGGATGGATCGGAGTCACCTAGTGCAG”, the binding signal is 8160 fluorescence intensity (a.u.). The figure for “TTTTACCAACTTTCTTAATACTCGTGTCCACCTAAAAAATCGGAGTCACCTAGTGCAG” is 8440 fluorescence intensity (a.u.); for “ATCTGTAGTCCGTTGCTCTTCTCTCTCATATTTTATCTCGCGGAGTCACCTAGTGCAG” it is 11700 fluorescence intensity (a.u.); for “CACCGTGTCGCTCTCTCTCGTCGTCTCCGCCTCCGGCTTCCGGAGTCACCTAGTGCAG” it is 19600 fluorescence intensity (a.u.).

On to “GTGTTCTCATTGTATTGGGTATTCAAATGTTTTGTAATATCGGAGTCACCTAGTGCAG”, for which the binding signal is 9730 fluorescence intensity (a.u.). Regarding “GCTTTGTTCTGATTCCTTCACAGTTATTTGATATTTTCCTCGGAGTCACCTAGTGCAG”, the binding signal is 8710 fluorescence intensity (a.u.).

For the sequence “TCTGTATATAAGGCCTGATTTAGTTCCCAAATTTTTTTTCCGGAGTCACCTAGTGCAG”, the binding signal is 8100 fluorescence intensity (a.u.). The figure for “CTTATACATTGGGTTGAGGGTTTTTTTGGTTGAGTTCGGCCGGAGTCACCTAGTGCAG” is 9220 fluorescence intensity (a.u.); for “CTCTGCACGTTTCTTTCCCCTAACAAATACATGTACACACCGGAGTCACCTAGTGCAG” it is 9590 fluorescence intensity (a.u.); for “AGCCTTATCTCTTCATCGGTTCATCCGGTGCCTGTTGTCTCGGAGTCACCTAGTGCAG” it is 8990 fluorescence intensity (a.u.). Under “TTCGCGCGCTGCTCGCTCGCTTGGTTGGTTGGTTGATTGCCGGAGTCACCTAGTGCAG” stands 15200 fluorescence intensity (a.u.); under “CCTTCGATTGACCTCCTCATCCTCTTCCCCTGCTTTCTTTCGGAGTCACCTAGTGCAG”, 9720 fluorescence intensity (a.u.).

On to “TGCTTTTGTATTTTTTTTGCTGTGTATATATCATAAACTTCGGAGTCACCTAGTGCAG”, for which the binding signal was 8550 fluorescence intensity (a.u.). The figure for “AGTTAATCCTTGTTAAACTTTGGTTTCAAAACAATTTCCCCGGAGTCACCTAGTGCAG” is 65500 fluorescence intensity (a.u.); for “CAATCCATCAAACATGCAGTCAAGGTGTATTATTCAGTATCGGAGTCACCTAGTGCAG” it is 9880 fluorescence intensity (a.u.). Regarding “GGCGGCGGCGGGGTGGCCTTGGCCGGGTGCCTTGGTGGATCGGAGTCACCTAGTGCAG”, the binding signal is 10300 fluorescence intensity (a.u.). The figure for “TTCGGGGTGTTCGTCAAAAATGTGGGGAGGAGGCATGGATCGGAGTCACCTAGTGCAG” is 13100 fluorescence intensity (a.u.); for “GCGGGTGTGGCATTGTGGGTAATCTCGGCCGTTCAAATATCGGAGTCACCTAGTGCAG” it is 17300 fluorescence intensity (a.u.).

As for “TTACCAAACTGAAAATAAAAATGTGTGTTTTTTTTAATATCGGAGTCACCTAGTGCAG”, the binding signal is 9410 fluorescence intensity (a.u.).

In the case of “AATCATCACATCATCACCGTCATCTTCTCTAGCATAGCAACGGAGTCACCTAGTGCAG”, the binding signal is 8050 fluorescence intensity (a.u.). Under “CCTTCCCATGCTGCTGTGATGTGTCATACGCCGCCGCCACCGGAGTCACCTAGTGCAG” stands 9920 fluorescence intensity (a.u.); under “TCCCAACCACACCCACCCACCCGCCCAATCCATCCACCAACGGAGTCACCTAGTGCAG”, 8860 fluorescence intensity (a.u.); under “TCCCTTCAAATATTGTTTTTCTTTTAACACTCAATCTCTCCGGAGTCACCTAGTGCAG”, 8940 fluorescence intensity (a.u.). Under “TAGAATTACATCTGATATACCGGTCTTACGCTCTTAGATTCGGAGTCACCTAGTGCAG” stands 8860 fluorescence intensity (a.u.); under “GCCCAGCCCAGGCCCACCTTATGTTTTGTTGCATCTCTACCGGAGTCACCTAGTGCAG”, 10700 fluorescence intensity (a.u.); under “TTTTTTACCATGGGTCTTGCATTGAATTTTTCTTTTTTTTCGGAGTCACCTAGTGCAG”, 9890 fluorescence intensity (a.u.). For the sequence “AATAGGGCATGAACCCCAGCCATTTCTCCTCATCCCACACCGGAGTCACCTAGTGCAG”, the binding signal is 63200 fluorescence intensity (a.u.). The figure for “CACAGGGCATGAATTGATGAATAGGATGGCCATTTTTTTTCGGAGTCACCTAGTGCAG” is 65000 fluorescence intensity (a.u.); for “TCCACCCATCCTCATCATTATCCTCTCTCTCCTCTCTCACCGGAGTCACCTAGTGCAG” it is 9640 fluorescence intensity (a.u.). Under “CTCTCTCCACCCTCAGCCGCCACACTCCCATCCATTCTCCCGGAGTCACCTAGTGCAG” stands 9060 fluorescence intensity (a.u.); under “TGCCTAGATGAATACTGCATGTTTTTTTTTTGTTTGATTTCGGAGTCACCTAGTGCAG”, 9620 fluorescence intensity (a.u.); under “TCCACCCATCGTTCTCATGACCTGCCAACCCCATCCCAGCCGGAGTCACCTAGTGCAG”, 10000 fluorescence intensity (a.u.). Under “GAACCCACATCCCACCATGACGCGCAATTACCTCATTATCCGGAGTCACCTAGTGCAG” stands 17000 fluorescence intensity (a.u.); under “TCATCCGCACCAACACCATTAGTTATATTACCCACACATCCGGAGTCACCTAGTGCAG”, 8520 fluorescence intensity (a.u.); under “TCCTGTGCGCCTCCCTCGAGCGTGTGACTGTGTTTGTGACCGGAGTCACCTAGTGCAG”, 8710 fluorescence intensity (a.u.). For the sequence “TTTAAGTTTGTTTGGTTGTGGGTTATAGGCTCTATTTCAACGGAGTCACCTAGTGCAG”, the binding signal is 12000 fluorescence intensity (a.u.).

For the sequence “ATTTGCATGACATATATCATTACTACATTATTTTATATAGCGGAGTCACCTAGTGCAG”, the binding signal was 8930 fluorescence intensity (a.u.). The figure for “GTGTGTTATTTTCTTCCACTCTTTAGTTTTCACTTTTTGACGGAGTCACCTAGTGCAG” is 9240 fluorescence intensity (a.u.); for “GTTGCCCTTTTGCTCCTGTTGTCTTCTCCGCTCCTGTCGTCGGAGTCACCTAGTGCAG” it is 9800 fluorescence intensity (a.u.); for “TGGCATTTTTTTTTTCTTGTGAAAAACCGACGAGAGGAAGCGGAGTCACCTAGTGCAG” it is 8190 fluorescence intensity (a.u.). Under “GTTCATTTTATAGTCTAGCAAAATTTCCTCTCTTTTTTTTCGGAGTCACCTAGTGCAG” stands 10700 fluorescence intensity (a.u.); under “GCTTGCTCCAGGTGACCCAACTTTTCCATTTCCATGCATTCGGAGTCACCTAGTGCAG”, 11300 fluorescence intensity (a.u.); under “CAACCCCTTACTTCATCACCTACTCATGTCAACACATAGCCGGAGTCACCTAGTGCAG”, 8850 fluorescence intensity (a.u.).

On to “ATTTTGACTTTTTGGTTGCGCTATTTGATTACTCGTCTTACGGAGTCACCTAGTGCAG”, for which the binding signal was 19400 fluorescence intensity (a.u.). The figure for “TCGTCCGCTGCAGCCGCTCGCTAGCTAGTAGCTATAGCTACGGAGTCACCTAGTGCAG” is 8160 fluorescence intensity (a.u.); for “ATATATATATATATATATATATATATATATACACACACACCGGAGTCACCTAGTGCAG” it is 22200 fluorescence intensity (a.u.); for “GGGCGGGCGGGCTCGAGGTTGTGGTGGGGCGTGTGGCAGGCGGAGTCACCTAGTGCAG” it is 18200 fluorescence intensity (a.u.). As to “GCCAATTTTTTCTCCTCACATCTATTTTACCCTATTATTCCGGAGTCACCTAGTGCAG”, the binding signal was 8390 fluorescence intensity (a.u.). The figure for “GCAGTCGGTTCGCGTTTGTTTTTTTTCTTTCTTTCTTTTTCGGAGTCACCTAGTGCAG” is 18400 fluorescence intensity (a.u.). “TCGTGCGTGCGTGTTTAATTGTCAACCCATACACAACTTGCGGAGTCACCTAGTGCAG”: the binding signal was 8510 fluorescence intensity (a.u.). With “GTCTTCTCTGTTCTTCTTCAGATGGCGAAAGCTCTCACCACGGAGTCACCTAGTGCAG”, the binding signal is 10400 fluorescence intensity (a.u.). “ACCGACTCAAAAACCTAACGGCACTTTTTTTATTTTCAACCGGAGTCACCTAGTGCAG”: the binding signal was 10600 fluorescence intensity (a.u.). Turning to “CCTTCGTCGACCCTCCGCCGCCGCCGCCGCCGCCGCCGACCGGAGTCACCTAGTGCAG”, the binding signal was 8660 fluorescence intensity (a.u.). The figure for “TTTCAAAATATTTGACTCCGTTGATTTTTTTAGCACATGTCGGAGTCACCTAGTGCAG” is 9070 fluorescence intensity (a.u.).

The values above are taken from publication PMC7819943, “Rice protein-binding microarrays: a tool to detect cis-acting elements near promoter regions in rice”.
